Measured values from PubChem BioAssay AID1159580 (chemical genetic matrix, 2015).
About 2,000 (36%) of roughly 5,500 compounds were called active. Another 18% or so got no clear call; they are omitted. Rule as the data show it: active = normalized growth mostly below about 0.91 (no sharp cut-off); inconclusive = no clear call, values can overlap the other calls; inactive = mostly above about 0.92. The list shows a part of the results.

Assay: chemical genetic growth profiling, strain panel (AID 1159580);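 also: tested at 20 µM; growth read once vehicle control cultures reached saturation at 30 °C; 1 = growth at the plate median or of vehicle wells; lower values mean less growth of the strain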
Conditions: S. cerevisiae deletion strains, growth OD

Measured: normalized growth

CN(C/C=C/C#CC(C)(C)C)Cc1cccc2ccccc12
active: locus YAL021C, strain ccr4, hits give low values 0.121 | locus YAL026C, strain drs2, hits give low values 0.0882 | locus YAL030W, strain snc1, hits give low values 0.334 | locus YBL061C, strain skt5, hits give low values 0.256 | locus YBR009C, strain hhf1, hits give low values 0.293 | locus YBR023C, strain chs3, hits give low values 0.254 | locus YBR171W, strain sec66, hits give low values 0.793 | locus YBR231C, strain swc5, hits give low values 0.423 | locus YBR279W, strain paf1, hits give low values 0.376 | locus YCL011C, strain gbp2, hits give low values 0.228 | locus YCL016C, strain dcc1, hits give low values 0.334 | locus YCL061C, strain MRC1, hits give low values 0.478 | locus YCL069W, strain vba3, hits give low values 0.283 | locus YCR088W, strain abp1, hits give low values 0.498 | locus YDL005C, strain med2, hits give low values 0.246 | locus YDL040C, strain nat1, hits give low values 0.528 | locus YDR001C, strain nth1, hits give low values 0.573 | locus YDR069C, strain doa4, hits give low values 0.567 | locus YDR137W, strain rgp1, hits give low values 0.492 | locus YDR159W, strain sac3, hits give low values 0.512 | locus YDR195W, strain ref2 1.34 [resistant] | locus YDR297W, strain sur2, hits give low values 0.398 | locus YDR334W, strain swr1, hits give low values 0.492 | locus YDR335W, strain msn5, hits give low values 0.219 | locus YDR392W, strain spt3, hits give low values 0.163 | locus YEL003W, strain gim4, hits give low values 0.311 | locus YEL037C, strain rad23, hits give low values 0.372 | locus YEL061C, strain CIN8 (second series), hits give low values 0.444 | locus YER015W, strain faa2, hits give low values 0.384 | locus YER016W, strain bim1, hits give low values 0.484 | locus YER111C, strain swi4, hits give low values 0.417 | locus YER155C, strain BEM2 (second series), hits give low values 0.469 | locus YFR010W, strain ubp6, hits give low values 0.457 | locus YGL167C, strain pmr1, hits give low values 0.909 | locus YGL173C, strain kem1, hits give low values 0.488 | locus YGL227W, strain vid30, hits give low values 0.536 | locus YGL240W, strain doc1, hits give low values 0.459 | locus YGL253W, strain hxk2, hits give low values 0.208 | locus YHR013C, strain ard1, hits give low values 0.241 | locus YHR027C, strain rpn1, hits give low values 0.442 | locus YHR030C, strain SLT2, hits give low values 0.471 | locus YHR079C, strain IRE1, hits give low values 0.792 | locus YHR142W, strain chs7, hits give low values 0.174 | locus YJL092W, strain hpr5, hits give low values 0.468 | locus YJL095W, strain BCK1 (second series), hits give low values 0.0681 | locus YJL095W, strain BCK1, hits give low values 0.472 | locus YJL115W, strain asf1, hits give low values 0.664 | locus YJL129C, strain trk1, hits give low values 0.351 | locus YJL154C, strain vps35, hits give low values 0.649 | locus YJL164C, strain tpk1, hits give low values 0.215 | locus YJL166W, strain qcr8, hits give low values 0.266 | locus YJL187C, strain SWE1, hits give low values 0.272 | locus YJR066W, strain TOR1, hits give low values 0.683 | locus YKL160W, strain elf1, hits give low values 0.296 | locus YKR026C, strain gcn3, hits give low values 0.452 | locus YKR091W, strain srl3, hits give low values 0.626 | locus YLL001W, strain dnm1, hits give low values 0.37 | locus YLL026W, hits give low values 0.283 | locus YLL041C, strain sdh2, hits give low values 0.462 | locus YLR027C, strain aat2, hits give low values 0.225 | locus YLR113W, strain HOG1, hits give low values 0.807 | locus YLR221C, strain rsa3, hits give low values 0.25 | locus YLR258W, strain gsy2, hits give low values 0.285 | locus YLR262C, strain YPT6 (second series), hits give low values 0.397 | locus YLR320W, strain mms22, hits give low values 0.189 | locus YLR342W, strain FKS1, hits give low values 0.513 | locus YLR370C, strain arc18, hits give low values 0.405 | locus YLR384C, strain iki3, hits give low values 0.635 | locus YML120C, strain ndi1, hits give low values 0.325 | locus YMR058W, strain fet3, hits give low values 0.281 | locus YMR125W, strain sto1, hits give low values 0.533 | locus YMR129W, hits give low values 0.361 | locus YMR205C, strain PFK2, hits give low values 0.532 | locus YMR231W, strain pep5, hits give low values 0.188 | locus YNL071W, strain lat1, hits give low values 0.209 | locus YNL183C, strain NPR1, hits give low values 0.808 | locus YNL209W, strain ssb2, hits give low values 0.395 | locus YNL248C, strain rpa49, hits give low values 0.378 | locus YNL322C, strain KRE1 (second series), hits give low values 0.506 | locus YNR049C, strain mso1, hits give low values 0.562 | locus YOR001W, strain rrp6, hits give low values 0.26 | locus YOR070C, strain gyp1, hits give low values 0.166 | locus YOR080W, strain dia2, hits give low values 0.516 | locus YOR083W, strain WHI5, hits give low values 0.369 | locus YOR106W, strain vam3, hits give low values 0.187 | locus YOR231W, strain MKK1, hits give low values 0.769 | locus YOR265W, strain rbl2, hits give low values 0.432 | locus YOR270C, strain vph1, hits give low values 0.192 | locus YOR290C, strain snf2, hits give low values 0.305 | locus YPL051W, strain arl3, hits give low values 0.199 | locus YPL078C, strain atp4, hits give low values 0.373 | locus YPL106C, strain sse1, hits give low values 0.444 | locus YPL240C, strain hsp82, hits give low values 0.334 | locus YPL256C, strain CLN2, hits give low values 0.81
inactive: locus YLR357W, strain rsc2, hits give low values 1.11
